In PubChem BioAssay AID589 (National Center for Advancing Translational Sciences (NCATS), 2007):
The whole screen tested about 59,000 compounds, of which about 6,200 (11%) were called active. Another 9% or so got no clear call; they are omitted. Rule as the data show it: active = max dye-equivalent concentration above about 10 nM; inconclusive = mostly about 1.1 nM to 9.6 nM; inactive = weaker than that. This excerpt belongs to a sample that is enriched for actives.

Assay: qHTS Assay for Spectroscopic Profiling in 4-MU Spectral Region
Details: compound autofluorescence, 340/450 nm, 4-MU equivalents; active compounds read high
Procedure, shortened: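 Intrinsic fluorescence at 340/450 nm (ex/em) was read after 15 min at room temperature in pH 8.0, 100 mM Tris. Each compound concentration expressed as 4-MU-equivalent concentration from a six-point 4-MU standard series on each plate.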

Structure (SMILES) | max dye-equivalent concentration
CCCc1nnc(NC(=O)c2cc(OC)cc(OC)c2)s1 | inactive
O=C(CC(Cc1ccccc1)C(=O)O)NCCc1ccc2c(c1)OCO2 (centres undefined) | inactive
c1csc(CN2CCN(Cc3cccs3)C2c2cccs2)c1 | inactive
CCCNS(=O)(=O)c1ccc(CCC(=O)NCc2cccnc2)cc1 | inactive
COC(=O)c1[nH]c2ccccc2c1NS(=O)(=O)c1ccc(OC)cc1OC | inactive
CCOC(=O)c1cc(-c2nnc(-c3cc(OC)c(OC)c(OC)c3)o2)c(C)nc1C | 24 nM (active)
CCn1c(CSc2ncccn2)nnc1SCC(=O)N1c2ccccc2CC1C (centres undefined) | inactive
COCCNC(=O)c1snc2ccc(Cl)cc12 | 49 nM (active)
COc1ccccc1-c1nc(NCCNC(C)=O)c2ccccc2n1 | inactive
COc1ccc(-c2nc3n(c2Br)CCC3)cc1 | inactive
CC(=O)Nc1cccc2c1[n+]([O-])c(C)c(C)[n+]2[O-] | inactive
CCOC(=O)c1sc(NC(=O)c2cc(S(=O)(=O)N3CCOCC3)ccc2C)nc1C | inactive
CCN(CC)S(=O)(=O)c1ccc2nc(COC(=O)c3n[nH]c4ccccc34)[nH]c2c1 | inactive
Cc1cc(C)nc(N2C(=O)CC(Cc3ccccc3)C2=O)n1 (centres undefined) | inactive
COc1ccc2oc(=O)c(C(=O)N3CCCc4ccccc43)cc2c1 | inactive
CCC(C(=O)N1CCOCC1)n1c(C(=O)OC)cc2occc21 (centres undefined) | inactive
CCCCC(=O)Nc1ccc2c(c1)OCCO2 | inactive
N#CCSc1nc2ccccc2c(=O)n1-c1ccccc1 | inactive
O=C(CN(CC1CCCO1)C(=O)CNS(=O)(=O)c1ccccc1)NCc1ccccc1 (centres undefined) | inactive
COC(=O)CCSc1nccn1Cc1ccccc1 | inactive
CC(C)(O/N=C(\C(=O)N[C@@H]1C(=O)N2C(C(=O)[O-])=C(C[n+]3ccccc3)CS[C@@H]12)c1csc(N)n1)C(=O)O | inactive
COc1cccc(-c2nc(S(=O)(=O)c3ccccc3)c(N3CCOCC3)o2)c1 | inactive

Structure (SMILES) | max dye-equivalent concentration
CC(C)(C)n1nnnc1C(c1cccs1)N(Cc1cccnc1)CC1CCCO1 (centres undefined) | inactive
CCC(C)Sc1nc2c(c(=O)[nH]c(=O)n2C)n1CC(O)COc1cccc2ccccc12 (centres undefined) | inactive
CC1(N2CCOCC2)CC2(O)C(=[N+]1[O-])CCc1nonc12 (centres undefined) | inactive
O=C(NC1CCCCC1)n1c(=O)oc2cc(S(=O)(=O)N3CCCCC3)ccc21 | inactive
COc1ncnc2c1N=C1CC(C)(C)CC(N)=C1S2 | inactive
O=C(NCc1ccco1)c1cc(-c2cccnc2)nc2ccc(Cl)cc12 | inactive
Cc1ccccc1NC(=O)CNc1ccccc1N1CCCCC1 | inactive
O=C(Nc1cccc2cccnc12)c1cccc(N2C(=O)CCC2=O)c1 | inactive
Cc1cc(C)c2nc3c(c([C@H](O)[C@@H]4CCCCN4)c2c1)CC/C3=C/c1ccc(Cl)cc1 | inactive
COCCn1c(=O)c(CCc2ccccc2)nc2cnc(N3CCNCC3)nc21 | 56 nM (active)
CCCCn1c(SCC(=O)NCC2CCCO2)nc2ccc(N3CCOCC3)cc2c1=O (centres undefined) | 62 nM (active)
COc1cccc2cc(C(C)N(CCCN3CCOCC3)C(=O)Nc3ccc(Cl)cc3)oc12 (centres undefined) | inactive
CCOc1ccc(N=NS(=O)(=O)O)cc1 | inactive
Cc1cc(N2CCCC2)n2nc(C)c(-c3ccccc3)c2n1 | 660 nM (active)
CCCCNC(=O)c1ccccc1NC(=O)c1ccccc1N(C)S(C)(=O)=O | inactive
COc1ccc(C(=O)n2nc(-c3ccc(C)cc3)nc2N)cc1OC | 35 nM (active)
CNC(=O)NCCN1CCCC1=O | inactive
Cn1cc(-c2nc3cnc(N4CCNCC4)nc3n(CCC#N)c2=O)c2ccccc21 | inactive
CCOc1ccc2nc(NC(=O)CSc3nc4c(c(=O)n(C)c(=O)n4C)n3CC)sc2c1 | inactive
COc1ccccc1C(=O)Oc1ccc(N2C(=O)CCC2=O)cc1 | inactive
CCOc1ccccc1-n1c(SCC(=O)N2CCCC2)nnc1-c1ccoc1C | inactive
CCOC(=O)CSc1nnc(NC(=O)c2cccc(S(=O)(=O)N3CCCCC3)c2)s1 | inactive

Structure (SMILES) | max dye-equivalent concentration
O=C(COc1ccccc1)N1CCc2ccccc2C1 | inactive
CC(C(=O)Nc1ccccc1-c1ccccc1)N1CCOCC1 (centres undefined) | inactive
CN1CCN(c2ncncc2-c2ccc(C(=O)N(C)C)cc2)CC1 | inactive
COc1ccc2[nH]c(=O)c(CN(CC3CCCO3)C(=O)Nc3ccccc3)cc2c1 (centres undefined) | 110 nM (active)
CCOC(=O)Cn1c(SC)nc2sc3c(c2c1=O)CC(C)(C)OC3 | inactive
Cc1cc(=O)[nH]c(SCc2cc(Cl)ccc2OC(F)F)n1 | inactive
CCSC1=C(C#N)C(=O)n2c1cc1c2CCCC1 | inactive
Fc1ccc(-c2nnc(CSc3nnc(-c4ccc5c(c4)OCO5)o3)o2)cc1 | inactive
C=CCn1c(N)c(S(=O)(=O)c2cccs2)c2nc3ccccc3nc21 | 3700 nM (active)
COc1ccc(OCC(=O)N2CCN(C(=O)COc3ccccc3)CC2)cc1 | inactive
CCC1=C/C(=C\c2ccc3c(c2)OCO3)C(=O)S1 | inactive
CC(C(=O)N1CCOCC1)N1c2cccc3cccc(c23)S1(=O)=O (centres undefined) | 74 nM (active)
O=C(Nc1cccc(F)c1)N1CC2(CCN(C(=O)c3cnccn3)CC2)C1 | inactive
Cc1cc(NC(=O)CCC(=O)N(c2ccccc2)C(C(=O)NC2CCCC2)c2ccncc2)no1 (centres undefined) | inactive
COc1ccc(-n2c(C)cc(C(=O)CSc3nnc(-c4cccs4)o3)c2C)cc1 | inactive
OCCN1CCN(CC/C=C2\c3ccccc3Sc3ccc(C(F)(F)F)cc32)CC1 | inactive
COc1ccc(C(CC(=O)O)NC(=O)Cc2ccccc2)cc1 (centres undefined) | inactive
O=C(CCc1ccccc1)Nc1ccc(NC(=O)C2CC2)nc1 | inactive
Cc1ccc2nc(NC3=NCN(CCc4ccccc4)CN3)nc(C)c2c1 | inactive
COc1ccc(OCc2cccc(C(=O)N3CCCC3)c2)cc1 | 19 nM (active)
CCOc1cc(CO)ccc1OCC(=O)N1CCCCC1 | inactive
CCOC(=O)N1CCN(C(=O)c2n[nH]c(=O)c3ccccc23)CC1 | inactive

Structure (SMILES) | max dye-equivalent concentration
CCN(CC)C(=O)c1sc(NC(=O)c2ccco2)c(C#N)c1C | inactive
COc1ccc(Cc2nnnn2CC(=O)O)cc1 | inactive
CCCCN(C)Cc1c(C)[nH]c2ccc(Cl)cc2c1=O | inactive
Cc1cc(C)c2[nH]c(=O)c(C(c3nnnn3Cc3ccc4c(c3)OCO4)N3CCCC3)cc2c1 (centres undefined) | inactive
COc1ccc(-c2ccnc(SCC(=O)N3CCOCC3)n2)cc1 | 110 nM (active)
CCN(CC)CCN1C(=O)C(=O)/C(=C(/O)c2ccc(OC)c(OC)c2)C1c1ccccn1 (centres undefined) | 33 nM (active)
COc1ccc2[nH]c3ccc(OC)cc3c2c1 | 200 nM (active)
Cc1ccc(C(=O)OCC(=O)NCc2ccc3c(c2)OCO3)s1 | inactive
CCN(Cc1nc2ccccc2c(=O)[nH]1)Cc1cc(=O)oc2cc(C)c(C)cc12 | inactive
Cc1cc(C)c2c(n1)nn1c(N3CCN(c4cccc(Cl)c4)CC3)cc(C)nc21 | 100 nM (active)
CNC(=O)c1ccc2nc(NC(C)=O)sc2c1 | inactive
CC(C)CCNC(=O)CN(C(=O)Cn1nnc(-c2ccc(F)cc2)n1)C1CCCC1 | inactive
Cc1ccc(S(=O)(=O)N2CCC(C(=O)N[C@@H](C)C(=O)NCCc3ccccc3)CC2)cc1 | inactive
O=C(Nc1cccc2c1CCCC2)C1CCN(C(=O)NC2CCCCC2)CC1 | inactive
CCc1cc(Br)ccc1NC(=O)C1CCCO1 (centres undefined) | inactive
CC(C)(C)c1cc(C(=O)NCc2cccnc2)ccn1 | inactive
Fc1cc(F)c2nc(N3CCOCC3)sc2c1 | inactive
CCc1ccc(NC(=O)CSc2nc3ccccc3c(=O)n2CCN2CCOCC2)cc1 | inactive
CCOC(=O)CSc1nnc(CNC(=O)c2cccs2)n1-c1ccccc1 | inactive
CCn1nc(NC(=O)c2ccco2)c2cc3ccc(C)cc3nc21 | 64 nM (active)
CCCOC(=O)Cc1c(O)c2ccccc2[nH]c1=O | inactive
CCn1c(=N)c(C(=O)NCCCOC)cc2c(=O)n3cccc(C)c3nc21 | 12000 nM (active)

Structure (SMILES) | max dye-equivalent concentration
CCCCOC(=O)c1[nH]c(C)c(C(=O)OC)c1C | 360 nM (active)
COc1ccccc1CNc1ncncc1-c1cccnc1 | inactive
O=C(c1cc(C(F)(F)F)cc(C(F)(F)F)c1)N1CCC2(CCCN(c3ccccn3)C2)CC1 | inactive
Cc1ccc(Oc2nc3ccccc3n3c(C)nnc23)cc1 | inactive
O=C(C1=C(O)C(=O)N(Cc2ccccc2)C1c1cccnc1)c1ccco1 (centres undefined) | inactive
CCN1CCN(c2ncnc3c2oc2nc(C)c4c(c23)CC(C)(C)OC4)CC1 | inactive
CCCC(=O)N(CCc1ccccc1)Cc1nc2ccccc2c(=O)[nH]1 | inactive
N#Cc1ccc(CSc2nnc(-c3ccccn3)n2-c2ccc(Cl)cc2)cc1 | inactive
O=C(Nc1cccc(NC(=O)N2CCN(c3ccccc3)CC2)c1)N1CCN(c2ccccc2)CC1 | inactive
c1ccc(CSc2nnc(-c3ccco3)n2Cc2ccccc2)cc1 | inactive
CN(C)C(=O)c1ccc(-c2cncnc2NC2CCNCC2)cc1 | inactive
C=CCOc1ccc(/C=N/n2cncn2)cc1OC | inactive
CC1(C)C2CCC1(C)C(OC(=O)CCn1ccnc1)C2 (centres undefined) | inactive
CCSc1nc2c(c(=O)[nH]1)C(c1cccnc1)C(C(=O)OC(C)C)=C(C)N2 (centres undefined) | 10 nM (active)
CCOc1cccc(NC(=O)CC#N)c1 | inactive
CCOC(=O)N1CCN(C(=O)C2CCN(S(C)(=O)=O)CC2)CC1 | inactive
O=C(Nc1ccc(Oc2ccccc2)cc1)c1ccco1 | inactive
N#Cc1c2c(c(-c3ccccc3)[nH]c1=O)CCCC2 | 16 nM (active)
COC(=O)Cn1cc(C(=O)c2cccs2)c2ccccc21 | inactive
COc1ccc(-n2c(SCC(=O)Nc3ccc4c(c3)OCO4)nnc2C(C)N2CCCCC2)cc1 (centres undefined) | inactive
Cc1nn(-c2ccccc2)c(C)c1C(=O)OCC(=O)NC(=O)NC1CCCCC1 | inactive
